Assay [1] in a line: TOX21_p53_BLA_p2_viability: Viability Assessment in the Tox21 HCT-116 p53 Agonism Beta-lactamase Assay, Phase 2 (AID 2283591).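 Further: compound exposure lasted 16 h at 37 °C; actives lower the ATP signal meaning cytotoxicity.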 In short, it runs like this:
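HCT-116 p53-bla cells (4000/well) rested 5 h at 37C, then received compounds in DMSO (217-fold dilution) for 16 h at 37C, 5% CO2. After the CCF4 read, CellTiter-Glo was added; ATP luminescence was read after 30 min at room temperature.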

The target in assay [2] is Cellular tumor antigen p53 (Homo sapiens) (UniProt P04637). The experiment in a line: TOX21_p53_BLA_p2_ratio: Tox21 HCT-116 p53 Agonism Beta-lactamase Assay, Ratio, Phase 2 (AID 2283592). In short, it runs like this: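 In this cell-based reporter format, HCT116 cells were dosed with chemicals delivered from DMSO by 217-fold dilution and incubated 16 h at 37C. Emission at 460 and 530 nm after 2 h CCF4-AM loading provided the ratio, fitted upward versus DMSO.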

Assay [3] in a line: TOX21_p53_BLA_p3_viability: Viability Assessment in the Tox21 HCT-116 p53 Agonism Beta-lactamase Assay, Phase 3 (AID 2283593).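 Further: cells exposed to compound for 16 h before reading.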 In short, it runs like this:
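HCT-116 cells (4000/well) rested 5 h at 37C, then got DMSO compounds by pin tool (217-fold dilution) for 16 h at 37C, 5% CO2. After the bla read, CellTiter-Glo was added and luminescence read at 30 min, room temperature.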

Assay [4] concerns the target Cellular tumor antigen p53 (Homo sapiens) (UniProt P04637). Put plainly: TOX21_p53_BLA_p3_ratio: Tox21 HCT-116 p53 Agonism Beta-lactamase Assay, Ratio, Phase 3 (AID 2283596). In short, it runs like this:
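HCT116 p53-bla cells (4000/well) given compound in DMSO (217-fold dilution) after 5 h, incubated 16 h at 37C. CCF4-AM substrate 2 h at room temperature; 460/530 nm emission ratio, gain fitted against DMSO.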

Assay [5] is described as follows: TOX21_p53_BLA_p4_viability: Viability Assessment in the Tox21 HCT-116 p53 Agonism Beta-lactamase Assay, Phase 4 (AID 2283597).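 Further: hits lower the luminescence signal meaning cytotoxicity.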 In short, it runs like this:
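We seeded HCT116 p53 reporter cells at 4000/well and waited 5 h. We then added compounds in DMSO at a 217-fold dilution and incubated for 16 h. Viability was read as CellTiter-Glo luminescence after 30 min at RT.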

A short description of assay [6]: TOX21_p53_BLA_p5_viability: Viability Assessment in the Tox21 HCT-116 p53 Agonism Beta-lactamase Assay, Phase 5 (AID 2283600). In short, it runs like this:
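Compounds, pinned from DMSO at 217-fold dilution, were left on the cells for 16 h. The viability endpoint was ATP content measured by CellTiter-Glo luminescence, where falling signal reflects cytotoxicity.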

In assay [7] the target is Cellular tumor antigen p53 (Homo sapiens) (UniProt P04637). The experiment in a line: TOX21_p53_BLA_p4_ratio: Tox21 HCT-116 p53 Agonism Beta-lactamase Assay, Ratio, Phase 4 (AID 2283601). In short, it runs like this:
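HCT116 cells carrying an inducible beta-lactamase reporter were plated at 4000 cells/well, rested 5 h, then exposed to compounds in DMSO (217-fold dilution) for 16 h at 37C. CCF4-AM substrate was loaded 2 h at room temperature; 460/530 nm emission ratio scored gain-of-signal versus DMSO.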

Inconclusive results are not listed. Activity calls are given as the source filed them. How the source made its calls: active means hit-call score of the fitted dose curve at least 0.9, where 1 is the maximum; inconclusive means response in the unintended direction; inactive means score below 0.9.

Cellular tumor antigen p53 (Homo sapiens), sequence (P04637 whole entry, looked up): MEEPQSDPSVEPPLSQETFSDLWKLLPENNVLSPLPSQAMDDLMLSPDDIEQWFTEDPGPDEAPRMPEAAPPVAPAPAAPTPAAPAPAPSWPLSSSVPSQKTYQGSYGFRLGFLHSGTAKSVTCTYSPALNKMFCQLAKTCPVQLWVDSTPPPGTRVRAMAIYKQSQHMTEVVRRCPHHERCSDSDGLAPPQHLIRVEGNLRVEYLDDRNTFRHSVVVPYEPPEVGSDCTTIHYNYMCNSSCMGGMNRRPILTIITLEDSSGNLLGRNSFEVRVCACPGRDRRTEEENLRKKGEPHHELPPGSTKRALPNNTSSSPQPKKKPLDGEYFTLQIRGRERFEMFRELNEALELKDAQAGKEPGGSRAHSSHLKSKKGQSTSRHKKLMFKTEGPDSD

For the compound `CC(C)NNC(=O)c1ccncc1`, the result in assay [1], in assay [2], in assay [3], in assay [4], in assay [5] and in assay [6] was inactive. Moreover, in assay [7], the outcome was inactive.
As to `CO[C@H]1/C=C/O[C@@]2(C)Oc3c(C)c(O)c4c(O)c(c5c(c4c3C2=O)=NC2(CCN(CC(C)C)CC2)N=5)NC(=O)/C(C)=C\C=C\[C@H](C)[C@H](O)[C@@H](C)[C@@H](O)[C@@H](C)[C@H](OC(C)=O)[C@@H]1C`, the outcome in assay [1], in assay [2], in assay [3], in assay [4], in assay [5] and in assay [6] was inactive. Further, in assay [7], the outcome was inactive.
Turning to `CC1(C)S[C@@H]2[C@H](NC(=O)[C@H](N)c3ccccc3)C(=O)N2[C@H]1C(=O)OCOC(=O)[C@@H]1N2C(=O)C[C@H]2S(=O)(=O)C1(C)C`, the call in assay [1], in assay [2], in assay [3], in assay [4], in assay [5] and in assay [6] was inactive. For the same compound, the outcome in assay [7] was inactive.
Consider `CC/C=C\C/C=C\C/C=C\C/C=C\C/C=C\CCCC(=O)O`, for which the call in assay [1], in assay [2], in assay [3], in assay [4], in assay [5] and in assay [6] was inactive.
As to `CCCCN(CCCC)CC(O)c1cc(Cl)cc2c1-c1ccc(Cl)cc1/C2=C/c1ccc(Cl)cc1` (stereo not given), the outcome in assay [1], in assay [2], in assay [3], in assay [4], in assay [5] and in assay [6] was inactive. Moreover, the result in assay [7] was inactive.
For the compound `C[Si](NC1CCCCC1)(NC1CCCCC1)NC1CCCCC1`, the call in assay [1], in assay [2], in assay [3], in assay [4], in assay [6] and in assay [7] was inactive. Besides, the half-maximal activity concentration (AC50) in assay [5] was 88.8 µM (active).
For `O=C(O)CCCCCCCCCCCBr`, the compound was called inactive in assay [1], in assay [2], in assay [3], in assay [4], in assay [5] and in assay [6]. For the same compound, in assay [7], the result was inactive.
As to `C[S+](C)CCC(N)C(=O)O` (stereo not given), the result in assay [1], in assay [2], in assay [3], in assay [4], in assay [5] and in assay [6] was inactive.
`C=C[C@]1(C)C[C@@H](OC(=O)CSC(C)(C)CNC(=O)[C@H](N)C(C)C)[C@]2(C)[C@H](C)CC[C@]3(CCC(=O)[C@H]32)[C@@H](C)[C@@H]1O`: the compound was classed as inactive in assay [1], in assay [2], in assay [3], in assay [4], in assay [5] and in assay [6].
In the case of `CN[C@@H]1[C@H](O)[C@H](NC)[C@H]2O[C@@]3(O)C(=O)C[C@@H](C)O[C@H]3O[C@@H]2[C@H]1O`, the result in assay [1], in assay [2], in assay [3], in assay [4], in assay [5] and in assay [6] was inactive. The outcome in assay [7] was inactive.
Take `CCCCCCCCCCCC(=O)N(CCO)CCO`: the compound was classed as inactive in assay [1], in assay [2], in assay [3], in assay [4], in assay [5] and in assay [6].
As for `CC(C)(C(=O)O)c1ccc(C(O)CCCN2CCC(C(O)(c3ccccc3)c3ccccc3)CC2)cc1` (stereo not given), the outcome in assay [1], in assay [2], in assay [3], in assay [4], in assay [5] and in assay [6] was inactive. Moreover, the result in assay [7] was inactive.
Take `OCCCNc1ccccc1`: the compound was classed as inactive in assay [1], in assay [2], in assay [3], in assay [4], in assay [5] and in assay [6]. Further, the result in assay [7] was inactive.
For the compound `O=C(O)CCCCCC(=O)O`, the compound was called inactive in assay [1], in assay [2], in assay [3], in assay [4], in assay [5] and in assay [6]. Besides, the outcome in assay [7] was inactive.
Turning to `C[C@@H](O[C@H]1OCCN(Cc2n[nH]c(=O)[nH]2)[C@H]1c1ccc(F)cc1)c1cc(C(F)(F)F)cc(C(F)(F)F)c1`, the AC50 in assay [1] was 31.3 µM (active); in assay [3], 33.4 µM (active); in assay [5], 29.1 µM (active); in assay [6], 37.5 µM (active); in assay [7] it was 35.1 µM (active). Besides, the outcome in assay [2] and in assay [4] was inactive.
As to `COc1cc(C)nc(-n2nc(C)cc2OC)n1`, the outcome in assay [1], in assay [2], in assay [3], in assay [4], in assay [5] and in assay [6] was inactive. Besides, the result in assay [7] was inactive.
Turning to `Nc1ccc(N=Nc2ccccc2)c(N)c1`, the outcome in assay [1], in assay [2], in assay [3], in assay [4], in assay [5] and in assay [6] was inactive. In addition, the result in assay [7] was inactive.
For the compound `COc1cc(O)cc(O)c1`, the compound was classed as inactive in assay [1], in assay [2], in assay [3], in assay [4], in assay [5] and in assay [6]. For the same compound, the outcome in assay [7] was inactive.
Turning to `Cc1nc2ccccn2c(=O)c1CCN1CCC(C(=O)c2ccc(F)cc2)CC1`, the call in assay [1], in assay [2], in assay [3], in assay [4], in assay [5] and in assay [6] was inactive. In addition, in assay [7], the result was inactive.
`CN(C/C=C/C#CC(C)(C)C)Cc1cccc2ccccc12`: the outcome in assay [1], in assay [2], in assay [3], in assay [4], in assay [5] and in assay [6] was inactive. The result in assay [7] was inactive.
For the compound `OCCN1CCN(CCCN2c3ccccc3Sc3ccc(C(F)(F)F)cc32)CC1`, the outcome in assay [1], in assay [2], in assay [3], in assay [4] and in assay [6] was inactive. Moreover, the AC50 in assay [5] was 33.5 µM (active); in assay [7] it was 40.9 µM (active).
On to `CC(C)Oc1ccc2c(=O)c(-c3ccccc3)coc2c1`, for which the compound was classed as inactive in assay [1], in assay [2], in assay [3], in assay [4], in assay [5] and in assay [6]. Besides, the result in assay [7] was inactive.
Consider `Cc1cc(C(C)(C)C)c(O)c(C)c1Cn1c(=O)n(Cc2c(C)cc(C(C)(C)C)c(O)c2C)c(=O)n(Cc2c(C)cc(C(C)(C)C)c(O)c2C)c1=O`, for which the call in assay [1], in assay [2], in assay [3], in assay [5], in assay [6] and in assay [7] was inactive. Besides, the AC50 in assay [4] was 56.3 µM (active).
In the case of `C1=CC2C3C=CC(C3)C2C1` (stereo not given) (tested in a mixture with another compound), the outcome in assay [1], in assay [2], in assay [3], in assay [4], in assay [5] and in assay [6] was inactive.
On to `OC(CCN1CCCC1)(c1ccccc1)C1CCCCC1` (stereo not given), for which the call in assay [1], in assay [2], in assay [3], in assay [4], in assay [5] and in assay [6] was inactive. Further, in assay [7], the result was inactive.
Consider `CNC(=O)CN(CCN(CCN(CC(=O)[O-])CC(=O)NC)CC(=O)[O-])CC(=O)[O-].O.[Gd+3]`, for which the call in assay [1], in assay [2], in assay [3], in assay [4], in assay [5] and in assay [6] was inactive. In addition, the outcome in assay [7] was inactive.
Take `COC(=O)C1=C(C)NC(C)=C(C(=O)OCCCN2CCC(c3ccccc3)(c3ccccc3)CC2)C1c1cccc([N+](=O)[O-])c1` (stereo not given): the half-maximal activity concentration (AC50) in assay [1] is 32.9 µM (active); in assay [2] it was 42 µM (active); in assay [3] it was 36 µM (active); in assay [4], 36.8 µM (active); in assay [5] it was 28.8 µM (active); in assay [6], 37.4 µM (active). The AC50 in assay [7] is 42.8 µM (active).
`CC(CNC1CCCCC1)OC(=O)c1ccccc1` (stereo not given): the compound was classed as inactive in assay [1], in assay [2], in assay [3], in assay [4], in assay [5] and in assay [6].

The record behind these values is PubChem BioAssay (EPA / NIEHS).
